Most compounds without a hit are left out; they make up all but 8.1% or so of the library.
Epigenetic reg = derepresses silenced GFP reporter in murine cells. murine LDR cells, GFP reporter derepression, 30 h. Potency, µM (series often up to 53.9 µM), without a hit: at the highest dose GFP activation, hits mostly activators. hit rate 0.2% among 280,000. AID 1865; further: % of control where 0% means no effect; nearly all actives have a fitted effect of over 60% in size
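Murine LDR cells bearing a silenced CMV-driven GFP reporter were exposed to compound for 30 h at 37 C. After PBS washes, GFP-positive cells (20-120 um objects) counted by laser-scanning microplate cytometry.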
ClpP mod = qHTS Assay for Activators of ClpP; ATP-dependent Clp protease proteolytic subunit (Bacillus subtilis (strain 168)), P80244; Potency, µM (series often up to 57.5 µM), inactives show at the top dose activity change, negative = active; hit rate 1.9% among 340,000; purified B. subtilis ClpP, FRET peptide cleavage, 20 min; active means well fitted falling curve with a large enough effect; inconclusive means small, poorly fitted or top-dose-only effect; inactive means no such curve, though single readings can be large or run the other way; further: the source files actives as falling curves though it sought activators and does not explain the sign; nearly all actives have a fitted effect of over 65% in size
Target sequence (P80244 whole entry, looked up): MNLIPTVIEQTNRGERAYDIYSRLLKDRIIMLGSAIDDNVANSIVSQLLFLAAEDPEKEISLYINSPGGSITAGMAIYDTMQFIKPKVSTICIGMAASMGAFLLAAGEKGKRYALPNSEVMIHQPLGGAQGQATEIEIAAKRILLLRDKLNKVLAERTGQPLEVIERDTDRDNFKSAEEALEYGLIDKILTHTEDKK
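Buffer: 100 mM Tris/HCl pH8, 100 mM KCl, 0.05% low protease BSA, 2.5% glycerol, 0.01% Tween-20. ClpP 10 microg/mL final; 20 min RT; delta FRET normalized to ADEP and DMSO controls.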
Sfp PPTase inh = inhibitors of Bacillus subtilis Sfp phosphopantetheinyl transferase; Q9F4F7; Biochemical Sfp PPTase activity, qHTS; Potency, µM, for the others: largest response in the series, negative = inhibition, hits mostly inhibitors; hit rate 3.5% among 310,000;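 further: the enzyme is Sfp with the accession as filed and its product quenches rhodamine fluorescence; 0% = enzyme reaction without inhibitor and -100% = no enzyme wells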
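Reaction rates are the 30-min fluorescence difference (ex 525, em 598 nm) in wells containing 15 nM Sfp, 5 uM rhodamine-CoA and 12.5 uM BHQ-2-YbbR at pH 7.6 with 10 mM MgCl2.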
RORg inh = blocks mouse ROR gamma transcriptional activity; P51450; Potency, µM (titrated, usually from 53.6 µM), without a hit: at the highest dose activity change, negative = inhibition, actives largely listed as inhibitors; Drosophila S2 Gal4-RORgamma UAS-luciferase reporter, 20 h; hit rate 5.4% among 310,000; further: on the % scale 0 is the no-effect control and ±100 the full control effect; nearly all actives have a fitted effect of over 60% in size
Target sequence (P51450 whole entry, looked up, the tested form may be a part): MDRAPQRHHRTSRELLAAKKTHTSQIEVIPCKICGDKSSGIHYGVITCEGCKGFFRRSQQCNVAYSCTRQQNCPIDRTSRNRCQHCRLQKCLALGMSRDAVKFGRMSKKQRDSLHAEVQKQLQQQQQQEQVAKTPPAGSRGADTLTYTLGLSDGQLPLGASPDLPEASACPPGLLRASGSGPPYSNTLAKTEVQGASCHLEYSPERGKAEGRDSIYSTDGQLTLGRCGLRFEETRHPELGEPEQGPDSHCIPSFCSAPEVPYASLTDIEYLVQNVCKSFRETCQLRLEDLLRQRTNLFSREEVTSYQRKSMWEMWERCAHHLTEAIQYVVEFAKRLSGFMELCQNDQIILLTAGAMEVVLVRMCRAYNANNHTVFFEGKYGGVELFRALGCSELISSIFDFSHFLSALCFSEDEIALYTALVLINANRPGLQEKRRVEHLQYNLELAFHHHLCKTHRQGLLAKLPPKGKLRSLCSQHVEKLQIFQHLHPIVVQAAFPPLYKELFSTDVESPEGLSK
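Luminescence from a UAS-regulated Photinus luciferase reporter in stably transfected Drosophila Schneider cells is measured; decreased signal marks ROR gamma inhibition. Fusion expression is induced by 700 uM copper sulfate for 20 hr.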
PINK1 modulator = modulators of PINK1 expression | hit rate 0.2% among 410,000 | PINK1 immunofluorescence, high-content cytometry, 24 h | Potency, µM (top dose mostly 76.6 µM), for inactives: at the highest dose activation (PINK1 increase), most hits filed as activators | AID 624263; active means well fitted activation curve with a large enough effect; inconclusive means small, poorly fitted or top-dose-only effect; cell line not stated here; further: % of control where 0% means no effect; nearly all actives have a fitted effect of over 65% in size
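Decision-based qHTS: stable cells, 24 h exposure to five compound concentrations, CCCP as control. Fixed cells stained for PINK1 plus nuclear, mitochondrial and cell markers, cytometer read.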
Gal4-VP16 FLuc = Gal4-VP16 reporter inhibition counter-screen. hit rate 3.5% among 310,000. AID 2546. Drosophila S2 Gal4-VP16 UAS-luciferase, luminescence, 20 h. Potency, µM (series often up to 53.6 µM), inactives show at the top dose activity, negative = inhibition, usual class: inhibitors;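 further: Gal4-VP16 expression switched on by copper sulfate through the metallothionein promoter; on the % scale 0 is the no-effect control and ±100 the full control effect; nearly all actives have a fitted effect of over 50% in size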
Active calls of the source: *; ? = inconclusive; / = not tested or not shown; [ ] = remark or other dose. Unless noted, the call rests on the fitted dose curve; in most records, active means well fitted curve in the direction sought with a large enough effect; inconclusive means small, poorly fitted or top-dose-only effect, or another doubt; inactive means no such curve, though single readings can be large; an effect the other way counts as inactive or inconclusive. Potency means the concentration at half of the fitted maximal effect.

SMILES | Epigenetic reg | ClpP mod | Sfp PPTase inh | RORg inh | PINK1 modulator | Gal4-VP16 FLuc
CC(=O)/C(=C/Nc1ccc(Oc2ccccc2)cc1)c1ccccc1 | -3% | 7.9µM* | -14% | 25% | 7% | 0%[0.365 µM]
CCCOc1ccc(CC(=O)NCc2ccco2)cc1OC | 0% | 1% | -8% | 11µM* | 1% | 5%
Cc1nn(CC2CCCCC2)c(N)c1-c1ccccc1 | 1% | 0% | 6% | ? | 1% | 11µM*
COc1ccc(-c2nc3c(=O)n(C)c(=O)nc-3n(C)n2)cc1 | / | -3% | / | / | 0% | /
Brc1c(CSc2nc3ccccc3s2)nc2ncccn12 | 0% | 28µM* | 8% | 20% | 3% | ?
Cc1ccc(-n2nc(CO)c(C(=O)NCCCCc3ccccc3)n2)cc1 | 18% | 10µM* | / | / | 0% | /
Cc1[nH]c(=S)c(C#N)c(-c2ccccc2)c1C(=O)Nc1ccccc1 | -4% | -1% | 28µM* | -32% | -1% | -3%
Cn1c(Cc2c[nH]c3ccccc23)n[nH]c1=S | -8% | -2% | -7% | -19% | -1% | 6%
COc1cc2c(cc1OC)C(=S)NC(C)(C)C2 | -3% | -21% | -21% | 20µM* | / | ?
O=C1C2=C(Nc3ccccc3SC2c2ccccc2C(F)(F)F)c2ccccc21 (stereo not drawn) | 0% | 2% | / | / | 13µM* | /
Cc1cc(C)c2c(c1)c(C)cc1nnc(SCC(=O)c3ccc(F)cc3)n12 | -3% | 0% | / | / | -1% | /
O=C(Nc1ncc(Cc2ccccc2Cl)s1)c1ccc(-c2cccc([N+](=O)[O-])c2)o1 | -1% | 0% | -2% | 5µM* | 1% | ?
O=C1CN(C(=O)Cn2ncc(Cl)c(Cl)c2=O)c2ccccc2N1 | -1% | / | 6% | 11µM* | -2% | ?
COC(=O)c1sc(NC(=O)c2cc3c(s2)CCCC3)nc1C | 0% | ? | 9% | 1.8µM* | ? | ?
Cc1cccc(CNC(=O)c2cnn(-c3nccc(-c4cccs4)n3)c2C(C)C)n1 | / | / | / | / | -1% | /
CCCN1CNc2c(c(=O)[nH]c(=S)n2CCC(C)C)C1 | / | -2% | / | / | 0% | /
COc1cc(OC)c(C(=O)NNC(=S)NC2CCCCC2)cc1OC | -1% | -2% | 2% | ? | 6% | -11%
O=C(O)C1C2C=CC(CC2)C1C(=O)O (stereo not drawn) | 0% | -5% | 40µM* | 1% | -2% | 11%
COc1ccc(NC(=O)Cn2c(=O)n(CCc3ccccc3)c(=O)c3sc4ccccc4c32)cc1 | 12% | 4% | / | / | 2% | /
Cc1ccc(-n2nc(CO)c(C(=O)NCCCc3ccccc3)n2)cc1 | 5% | 22µM* | / | / | -1% | /
CC1CCN(CCNC(=O)c2ccc(Cn3c(SCc4ccccc4)nc4cccnc43)cc2)CC1 | 0% | 16µM* | / | / | 0% | /
N#CC1=C2SCN(Cc3ccco3)CN2C(=O)CC1c1c(F)cccc1Cl (stereo not drawn) | 0% | 0% | 2.8µM* | -37% | 2% | ?
COc1ccc(-c2cc(C(F)(F)F)n3nc(C(=O)O)cc3n2)cc1OC | 0% | -1% | 0% | -12% | -1% | -3%
CC(=O)Nc1ccccc1-c1nc(CNC(=O)c2cc(C)ccc2C)c(C)o1 | / | / | / | / | 1% | /
Cc1cc(NC(=S)Nc2cccc3ccccc23)n[nH]1 | 0% | / | -7% | 2.8µM* | 1% | 5µM*
SMILES | Epigenetic reg | ClpP mod | Sfp PPTase inh | RORg inh | PINK1 modulator | Gal4-VP16 FLuc
CCCN1C(=O)/C(=C/c2ccc(C)o2)NC1=S | ? | / | 20µM* | ? | / | ?
Cc1cc(C(=O)NCC2CCC3(CCN(Cc4ccc(F)cc4)CC3)O2)n(C)n1 (stereo not drawn) | / | / | / | / | 0% | /
O=C(c1csc(Nc2ccccc2Cl)n1)N1CCCC1 | -2% | -26% | 79µM* | ? | 2% | -30%
COc1cc(O)c(C(CC(=O)N2CCOCC2)c2ccc(N(C)C)cc2)c(OC)c1 (stereo not drawn) | 1% | 1% | 8% | -37% | -1% | -7%
CC(=O)NC(=S)Nc1ccccc1N1CCCCC1 | -3% | / | -18% | 2.5µM* | 2% | 7.1µM*
O=C(NNC(=S)NCc1ccc(Cl)cc1)c1ccc(Br)o1 | -3% | -1% | 3% | 10% | -2% | -3%
C=CCNC(=S)N/N=C(\C)c1ccc(OC)cc1 | ? | / | -11% | 0.71µM* | 1% | 1.1µM*
Nc1nonc1-c1nc2ccccc2n1CC(=O)Nc1ccccc1 | 2% | / | 6% | 0% | 12% | 1%
CN(C(=O)CSc1nnc(-c2ccc([N+](=O)[O-])cc2)o1)c1ccccc1 | -3% | -1% | / | / | -1% | /
CCCCC(=O)OCc1nc2ccccc2s1 | -2% | 16µM* | 3% | ? | 5% | 5%
COc1ccccc1CNc1nc2ccc(C)cc2n2nnnc12 | ? | ? | / | / | 1% | /
Cc1cc(C)c(S(=O)(=O)N2CCC(N3CCN(Cc4ccccc4)C(=O)C3=O)CC2)c(C)c1 | -2% | -1% | / | / | 1% | /
C/C(=N\NC(=O)c1ccc(C)cc1C)c1ccc2c(c1)Nc1ccccc1S2 | 3% | 6% | 11% | -11% | 6% | -25%
COCc1nnc(NC(=O)c2cc(Cl)ccc2OC)s1 | -8% | -12% | -4% | -4% | 0% | -9%
COc1cc(SSc2cc(OC)cc([N+](=O)[O-])c2N)c(N)c([N+](=O)[O-])c1 | 8% | 1% | 2.5µM* | ? | 1% | -8%
O=c1cc(N=Nc2ccc(Cl)cc2)[nH]c(=O)[nH]1 | 11% | / | -27% | 2.5µM* | -4% | 4µM*
COc1ccc(C(NC(=O)C2CCCCC2)c2c(O)ccc3ccccc23)cc1 (stereo not drawn) | -1% | 25µM* | -2% | -8%[10 µM] | 1% | -11%
O=S(=O)(c1ccc(Cl)cc1)c1nc(-c2ccccc2Br)oc1NCc1ccccc1 | -2% | 20µM* | / | / | 3% | /
COc1ccc(NC(=S)c2ccc3ccccc3n2)cc1 | / | -1% | 22µM* | 4µM* | 0% | 13µM*
Cc1ccc(Nc2nc(N)nc(CSc3nncn3C)n2)cc1 | 0% | 1% | -5% | -84% | 1% | 11µM*
CCOc1ccc(NC(=O)CCNC(=O)Cn2ccc3ccccc3c2=O)cc1 | / | 32µM* | 4% | 0% | 6% | -4%
Cc1ccc(CNc2ncnc3sc(C(=O)N4CCC[C@H]4C(N)=O)c(C)c23)o1 | / | / | / | / | -1% | /
Cc1ccccc1-n1c(O)cc(=O)[nH]c1=S | 1% | / | 56µM* | -3% | 1% | -17%
CCSc1nnc(NC(=O)[C@@H](NC(=O)c2cccc(C)c2)C(C)C)s1 | 0% | -1% | 2% | 32% | 2% | -1%
O=C(N/N=C/c1ccoc1)c1ccc(Br)cc1 | / | -1% | -7% | ? | 2% | ?
